Source: PubChem
SMARCA2 act: SMARCA2 (BRM) function activators, primary screen, cell-based, luminescence, high throughput; AID 652017, 2013; hit rate 1% among 370,000; activation, % at 9.1 µM; MG213 cells, MMTV-luciferase reporter, dexamethasone, overnight; in the data active means activation above about 7.8%;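 further: 0% = vehicle wells and 100% = reference activator wells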
HSF-1 act: HSF-1 activators, primary screen, NIH3T3-HGL cells, MG132 stress, luminescence, single point; activation, % at 9 µM; AID 504408, 2011; hit rate 1.7% among 300,000; NIH3T3-HGL HSF-1 luciferase reporter, 8 h; 100% = twice DMSO control signal;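 active means mean replicate activation of at least 50% with a set share of replicates each reaching 50%; inconclusive means only one of those two conditions met; inactive means mean below 50% and too few replicates reaching it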;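 further: 0% = median of the neutral control wells and 100% = twice that signal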
Wnt bcat act: Wnt/beta-catenin pathway activators, primary screen, cell-based, plate reader, single point; Wnt/beta-catenin reporter cell assay, activator; activation, % at 9.35 µM; hit rate 1.2% among 300,000; AID 743398, 2014; in the data active means activation above about 30%, passing the limit was not always enough; inconclusive means no clear call, values can overlap the other calls;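 further: 0% = neutral control wells and 100% = positive control wells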
esBAF inh: Bmi1 luciferase reporter increase in mESCs, primary screen, esBAF inhibitor project, mouse ES cells, Bmi1 luciferase knock-in, single point; reporter increase, % at 12.5 µM; hit rate 2% among 350,000; 24 h; 100% = twice the neutral-well signal; in the data active means activation above about 40%; inconclusive means no clear call, values can overlap the other calls;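 further: 0% = median of the plate's neutral control wells and 100% = double that signal; a rise in the Bmi1 reporter signal indicates esBAF inhibition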
MITF TRPM1 HTS: activators of MITF-driven TRPM1 promoter reporter, primary screen, cell-based, SK-MEL-5, luciferase, single point | AID 588334, 2011 | activation, % at 12.5 µM | hit rate 0.75% among 300,000 | SK-MEL-5 TRPM1-promoter luciferase, 24 h; % of positive control, neutral wells = 0;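 active means mean activation of at least 80% with every replicate also reaching 80%; inconclusive means mean reaches 80% but some replicate falls short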;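 further: 0% = neutral control wells and 100% = parthenolide positive control wells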
HSF1 inhib: HSF1 inhibitors in luciferase reporter cells, primary screen, cell-based, NIH3T3, luminescence; NIH3T3-HGL HSE-luciferase, MG132-induced, luminescence 8 h; active compounds read low; activity change, negative = inhibition, % at 7.5 µM (by protocol); hit rate 0.77% among 300,000; AID 2098, 2009;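 active means more than half of replicate wells show activity change below -50%, luminescence cut by over half; inconclusive means some wells, but at most half, below -50%; inactive means no replicate well below -50%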;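 further: luciferase reports HSF-1 transcriptional activity via heat shock element; 0% = median of DMSO wells and -100% = zero luminescence signal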
* hit, by the source's call; ? = inconclusive; . = not tested or not shown. This is a sample that favours compounds with a hit; in the whole collection about 4.3% have one here.

SMILES	SMARCA2 act	HSF-1 act	Wnt bcat act	esBAF inh	MITF TRPM1 HTS	HSF1 inhib
Cc1cc(NC(=O)Cn2cnc3sc(C)c(-c4ccccc4)c3c2=O)no1	3.4	185.1*	-2.7	.	-2.1	119.9
COC(=O)c1ccc(COC(=O)c2ccc(N(C)C)cc2)cc1	-1.1	15.2	.	-7.7	32.3	5.4
Cc1cccc(N/N=C/c2ccc(O)c(O)c2O)c1	-1.0	-7.4	0.2	.	0.1	4.0
CN(C)CC(=O)N[C@@H]1CC[C@@H](CCn2cc(C3CC3)nn2)O[C@@H]1CO	.	.	.	-4.9	.	.
O=C(O)c1cccc(Oc2ccc(C(=O)O)c([N+](=O)[O-])c2)c1	0.9	.	-1.1	-3.2	4.2	.
COc1cc(/C=N/OCC(=O)NC2CCCCC2C)ccc1OCc1ccc(Cl)cc1 (stereo not given)	5.6	1.7	47.4*	98.3*	41.7	-10.9
CCOC(=O)CN1C(=O)S/C(=C\c2ccc(-c3ccc(C(=O)O)c(Cl)c3)o2)C1=O	-2.2	-10.0	0.3	0.0	5.5	-11.1
CCC(=O)Nc1ccc(C(=O)Nc2cccnc2)cc1	4.3	14.2	5.1	17.3	20.4	-5.4
Cc1ccc(-c2nnc(N(C)C(=O)c3cccnc3)s2)cc1	3.8	27.0	27.5	.	29.1	22.0
Cc1occc1C(=O)O/N=C(\N)c1ccccc1	5.5	33.3	9.6	.	.	21.1
CC(=O)c1ccc(NC(=O)CN2CCCC2)cc1	4.5	15.4	2.1	49.6*	.	6.9
Cn1c(SCC(=O)c2ccccc2)nnc1-c1ccco1	6.3	-19.8	39.9*	34.4	30.0	-1.5
O=[N+]([O-])c1ccccc1C=CC=NN=Cc1ccccc1O	-1.5	-23.9	70.7*	.	30.9	-23.9
C[C@H]1CN([C@@H](C)CO)C(=O)c2cc(C3=CCCC3)cnc2O[C@H]1CN(C)C(=O)C1CCC1	.	.	.	-0.4	.	.
COc1ccc(Cl)cc1NC(=O)CCc1nc(-c2ccccc2F)no1	-1.8	68.9*	-0.1	.	-13.7	56.8
CN=C(c1ccco1)n1c(=S)nc(-c2ccco2)n(C)c1=S	7.8	7.9	-0.2	8.6	-8.3	-1.3
O=c1c2c3c(sc2nc2n1CCCC2)CCCCC3	-1.0	3.8	.	.	39.2	3.0
Cc1ccc(OC(=O)Nc2ccccc2)cc1	0.7	42.5	22.7	50.4*	?	16.0
O=C(Nc1ccc(Cl)cc1)c1ccc2c(=O)n3c(nc2c1)CCCCC3	-1.3	14.7	1.0	50.1*	.	9.1
N#CC(CO)(Cc1ccc(OC(F)F)cc1)c1nc2ccccc2[nH]1 (stereo not given)	3.6	72.3*	.	.	10.3	46.2
Cc1ccccc1C(=O)Nc1cccc(-c2ccc(N3CCOCC3)nn2)c1	1.7	9.5	29.9	59.8*	52.5	20.3
O=C(C[C@H]1CC[C@@H]2[C@H](COC[C@@H](O)CN2Cc2ccc3c(c2)OCO3)O1)N1CCCCC1	.	.	.	2.4	.	.
CC(C)NC(=O)N(C)C[C@H]1OCCCC[C@H](C)Oc2ccc(NS(=O)(=O)c3cn(C)cn3)cc2C(=O)N([C@H](C)CO)C[C@@H]1C	.	.	.	-2.3	.	.
COc1ccccc1C(=O)Nc1nnc(-c2ccc(F)cc2)s1	0.5	24.3	12.6	51.7*	.	18.5
CC(=O)N(C)C[C@H]1Oc2cc(C#Cc3ccccn3)ccc2S(=O)(=O)N([C@@H](C)CO)C[C@H]1C	.	.	.	-7.9	.	.
SMILES	SMARCA2 act	HSF-1 act	Wnt bcat act	esBAF inh	MITF TRPM1 HTS	HSF1 inhib
CCc1ccc(N2CC(C(=O)N/N=C/c3cc([N+](=O)[O-])ccc3O)CC2=O)cc1 (stereo not given)	-1.7	-58.0	-2.2	.	-18.8	-55.1*
COc1ccc(N=C(NN)c2ccc3ccccc3n2)cc1	-8.3	-65.1	-30.0	.	-42.3	-60.6*
COc1cc2c(cc1NC(=O)CSc1ccccn1)oc1ccccc12	3.5	46.0	.	48.7*	94.6*	36.0
CCOC(=O)CNc1ncnc2nc[nH]c12	-4.2	34.9	-0.5	-2.1	.	7.6
CC(C)NC(=O)N(C)C[C@H]1Oc2ccc(NC(=O)Nc3cccc4ccccc34)cc2C(=O)N([C@@H](C)CO)C[C@@H]1C	.	.	.	-1.9	.	.
CCOc1ccc(NC(=O)c2ccccc2OC)cc1	5.0	5.2	45.5*	21.8	11.6	9.0
O=C(COC(=O)c1ccccc1Cl)NC1CCCCCC1	1.9	.	-3.7	69.4*	56.0	.
O=S(=O)(CC(O)COc1ccccc1Cl)c1ccccc1 (stereo not given)	2.7	.	-1.2	5.9	.	.
COc1cccc(S(=O)(=O)Nc2ccc3c(c2)C(=O)N(C)C[C@H](OC)[C@H](C)CN(C(=O)Cc2cccnc2)[C@H](C)CO3)c1	.	.	.	8.3	.	.
COCC#Cc1ccc2c(c1)O[C@H](CN(C)C(=O)Nc1ccccc1F)[C@H](C)CN([C@H](C)CO)S2(=O)=O	.	.	.	-6.5	.	.
O=C(NCCC1=CCCCC1)c1ccc2c(=O)n3c(nc2c1)CCCCC3	0.8	3.9	-1.6	43.3*	53.5	9.2
CCCNC(=O)Nc1ccc2c(c1)OC[C@@H](C)N(C(=O)C1CCCCC1)C[C@H](C)[C@@H](OC)CN(C)C2=O	.	.	.	-3.0	.	.
O=C(CSc1cccc[n+]1[O-])c1cc2ccccc2o1	.	192.1*	.	14.6	39.4	149.5
CC(=O)Oc1ccc2c(c1)C(=O)c1ccccc1CO2	1.3	-12.2	6.6	.	1.7	5.0
O=c1sc(/C=N/Nc2ccccc2)c(Cl)n1Cc1ccccc1	5.2	149.3*	46.4*	.	56.4	119.4
Cc1ccc(C(=O)N/N=C/C2=Cc3ccccc3OC2C)cc1 (stereo not given)	0.2	38.5	5.9	.	25.5	6.0
CC(C)(C)NC(=O)CSc1ncnc2c1nnn2Cc1ccccc1Cl	-1.2	112.3*	.	-3.1	-9.6	86.1
CCOc1ccc(N2CC(C(=O)NCCc3c[nH]c4ccc(C)cc34)CC2=O)cc1 (stereo not given)	0.9	-64.0	-4.6	-1.8	-13.3	-57.6*
COc1ccc(C)cc1NC(=O)CSCc1ccccc1C	-2.2	30.8	-1.6	-4.4	6.6	24.7
COc1ccc2cc3cc(C(=O)NCC4CCCO4)oc3nc2c1 (stereo not given)	-3.1	11.2	-1.9	54.6*	44.0	0.1
